According to PubChem BioAssay AID1159580 (chemical genetic matrix, 2015):
Screen size: about 5,500 compounds; about 2,000 (36%) were called active. Not shown: some 18% with an inconclusive outcome. No stated cut-off is given here; in the data, active means normalized growth mostly below about 0.91 (no sharp cut-off); inconclusive means no clear call, values can overlap the other calls; inactive means mostly above about 0.92. The list shows a part of the results.

Assay: chemical genetic growth profiling, strain panel (AID 1159580);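 further: tested at 20 µM; growth read once vehicle control cultures reached saturation at 30 °C; 1 = growth at the plate median or of vehicle wells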
Details: S. cerevisiae deletion strains, growth OD

Measured: normalized growth

CCO/C([O-])=N/c1c[n+](N2CCOCC2)no1
inactive: locus YAL040C, strain CLN3, stronger effect = lower value 0.99 | locus YCL061C, strain MRC1 (second series), stronger effect = lower value 0.99 | locus YDR363W, strain ESC2, stronger effect = lower value 1.02 | locus YER002W, strain NOP16, stronger effect = lower value 1 | locus YMR263W, strain SAP30, stronger effect = lower value 0.98 | locus YMR307W, strain GAS1, stronger effect = lower value 0.996 | locus YNL128W, strain TEP1, stronger effect = lower value 1.01 | locus YNL175C, strain NOP13, stronger effect = lower value 1 | locus YNL197C, strain WHI3, stronger effect = lower value 0.984 | locus YNL224C, strain SQS1, stronger effect = lower value 1.01 | locus YOR083W, strain WHI5 (second series), stronger effect = lower value 0.995 | locus YPL241C, strain CIN2, stronger effect = lower value 0.968

NC(=O)c1ncn(C2O[C@H](CO)[C@@H](O)[C@H]2O)c1N (some centres not stated)
inactive: locus YAL021C, strain ccr4, stronger effect = lower value 1.04 | locus YAL026C, strain drs2, stronger effect = lower value 1.03 | locus YAL030W, strain snc1, stronger effect = lower value 1.03 | locus YBL061C, strain skt5, stronger effect = lower value 1.04 | locus YBR009C, strain hhf1, stronger effect = lower value 1.07 | locus YBR023C, strain chs3, stronger effect = lower value 1.02 | locus YBR171W, strain sec66, stronger effect = lower value 1.05 | locus YBR231C, strain swc5, stronger effect = lower value 1.04 | locus YBR279W, strain paf1, stronger effect = lower value 1.02 | locus YCL011C, strain gbp2, stronger effect = lower value 1.04 | locus YCL016C, strain dcc1, stronger effect = lower value 1.03 | locus YCL061C, strain MRC1, stronger effect = lower value 1.04 | locus YCL069W, strain vba3, stronger effect = lower value 1.03 | locus YCR088W, strain abp1, stronger effect = lower value 1.03 | locus YDL005C, strain med2, stronger effect = lower value 1.04 | locus YDL040C, strain nat1, stronger effect = lower value 1.03 | locus YDR001C, strain nth1, stronger effect = lower value 1.03 | locus YDR069C, strain doa4, stronger effect = lower value 1.03 | locus YDR137W, strain rgp1, stronger effect = lower value 1.04 | locus YDR159W, strain sac3, stronger effect = lower value 1.05 | locus YDR195W, strain ref2 1.02 | locus YDR297W, strain sur2, stronger effect = lower value 1.03 | locus YDR334W, strain swr1, stronger effect = lower value 1.04 | locus YDR335W, strain msn5, stronger effect = lower value 1.03 | locus YDR392W, strain spt3, stronger effect = lower value 1 | locus YEL003W, strain gim4, stronger effect = lower value 1.03 | locus YEL037C, strain rad23, stronger effect = lower value 1.03 | locus YEL061C, strain CIN8 (second series), stronger effect = lower value 1.03 | locus YER015W, strain faa2, stronger effect = lower value 1.04 | locus YER016W, strain bim1, stronger effect = lower value 1.03 | locus YER111C, strain swi4, stronger effect = lower value 1.04 | locus YER155C, strain BEM2 (second series), stronger effect = lower value 1.06 | locus YFR010W, strain ubp6, stronger effect = lower value 1.04 | locus YGL167C, strain pmr1, stronger effect = lower value 1.04 | locus YGL173C, strain kem1, stronger effect = lower value 1.04 | locus YGL227W, strain vid30, stronger effect = lower value 1.04 | locus YGL240W, strain doc1, stronger effect = lower value 1.06 | locus YGL253W, strain hxk2, stronger effect = lower value 1.04 | locus YHR013C, strain ard1, stronger effect = lower value 1.03 | locus YHR027C, strain rpn1, stronger effect = lower value 1.03 | locus YHR030C, strain SLT2, stronger effect = lower value 0.991 | locus YHR079C, strain IRE1, stronger effect = lower value 1.01 | locus YHR142W, strain chs7, stronger effect = lower value 1.02 | locus YJL092W, strain hpr5, stronger effect = lower value 1.02 | locus YJL095W, strain BCK1 (second series), stronger effect = lower value 1.03 | locus YJL095W, strain BCK1, stronger effect = lower value 1.01 | locus YJL115W, strain asf1, stronger effect = lower value 1.03 | locus YJL129C, strain trk1, stronger effect = lower value 1.04 | locus YJL154C, strain vps35, stronger effect = lower value 1.02 | locus YJL164C, strain tpk1, stronger effect = lower value 1.02 | locus YJL166W, strain qcr8, stronger effect = lower value 1.05 | locus YJL187C, strain SWE1, stronger effect = lower value 1.03 | locus YJR066W, strain TOR1, stronger effect = lower value 0.949 | locus YKL160W, strain elf1, stronger effect = lower value 1.02 | locus YKR026C, strain gcn3, stronger effect = lower value 1.03 | locus YKR091W, strain srl3, stronger effect = lower value 1.03 | locus YLL001W, strain dnm1, stronger effect = lower value 1.04 | locus YLL026W, stronger effect = lower value 1.03 | locus YLL041C, strain sdh2, stronger effect = lower value 1.04 | locus YLR027C, strain aat2, stronger effect = lower value 1.03 | locus YLR113W, strain HOG1, stronger effect = lower value 0.993 | locus YLR221C, strain rsa3, stronger effect = lower value 1.03 | locus YLR258W, strain gsy2, stronger effect = lower value 1.04 | locus YLR262C, strain YPT6 (second series), stronger effect = lower value 1.05 | locus YLR320W, strain mms22, stronger effect = lower value 1.05 | locus YLR342W, strain FKS1, stronger effect = lower value 1.05 | locus YLR357W, strain rsc2, stronger effect = lower value 1.08 | locus YLR370C, strain arc18, stronger effect = lower value 1.05 | locus YLR384C, strain iki3, stronger effect = lower value 1.04 | locus YML120C, strain ndi1, stronger effect = lower value 1.01 | locus YMR058W, strain fet3, stronger effect = lower value 1.03 | locus YMR125W, strain sto1, stronger effect = lower value 1.04 | locus YMR129W, stronger effect = lower value 1.03 | locus YMR205C, strain PFK2, stronger effect = lower value 1.07 | locus YMR231W, strain pep5, stronger effect = lower value 1.03 | locus YNL071W, strain lat1, stronger effect = lower value 1.04 | locus YNL183C, strain NPR1, stronger effect = lower value 0.965 | locus YNL209W, strain ssb2, stronger effect = lower value 1.04 | locus YNL248C, strain rpa49, stronger effect = lower value 1.03 | locus YNL322C, strain KRE1 (second series), stronger effect = lower value 1.03 | locus YNR049C, strain mso1, stronger effect = lower value 1.04 | locus YOR001W, strain rrp6, stronger effect = lower value 1.02 | locus YOR070C, strain gyp1, stronger effect = lower value 1.03 | locus YOR080W, strain dia2, stronger effect = lower value 1.05 | locus YOR083W, strain WHI5, stronger effect = lower value 1.02 | locus YOR106W, strain vam3, stronger effect = lower value 1.03 | locus YOR231W, strain MKK1, stronger effect = lower value 1.01 | locus YOR265W, strain rbl2, stronger effect = lower value 1.04 | locus YOR270C, strain vph1, stronger effect = lower value 1.05 | locus YOR290C, strain snf2, stronger effect = lower value 0.974 | locus YPL051W, strain arl3, stronger effect = lower value 1.01 | locus YPL078C, strain atp4, stronger effect = lower value 1.03 | locus YPL106C, strain sse1, stronger effect = lower value 1.08 | locus YPL240C, strain hsp82, stronger effect = lower value 1.03 | locus YPL256C, strain CLN2, stronger effect = lower value 0.982
